Experimental data as given in PubChem BioAssay (NCATS).
Records with an inconclusive call do not appear. Activity calls are given as the source filed them. Unless noted, calls come from the whole dose curve; as a rule, active = well fitted curve in the direction sought with a large enough effect; inconclusive = small, poorly fitted or top-dose-only effect, or another doubt; inactive = no such curve, though single readings can be large; an effect the other way counts as inactive or inconclusive.

Tests used:
[1] = High-throughput drug toxicity screening in the BPDCN cell line Gen2.2 (AID 1224824; call rule not given here;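 note: cells exposed to compounds for 48 h before reading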); details: Gen2.2 BPDCN cells; at 45.8 µM (top of the series) unless noted
In short: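 Gen2.2 cells, 500 per well in phenol red-free RPMI with 10% FBS, exposed to compounds 48 h at 37 C, 5% CO2; viability by CellTiter-Glo luminescence. Percent activity scaled to DMSO (100%) and 9.2 uM bortezomib final (0%).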

[2] = High-throughput drug toxicity screening in the BPDCN cell line Cal-1 (AID 1224825; call rule not given here); details: Cal-1 BPDCN cell viability, qHTS; at 45.8 µM (top of the series) unless noted
In short: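 Exponentially growing Cal-1 cells, 500 per well in phenol red-free RPMI with 10% FBS, were exposed to compounds for 48 h at 37 °C, 5% CO2. Viability was read by CellTiter-Glo luminescence and normalised to DMSO (100%) and 9.2 uM bortezomib (0%).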

[3] = qHTS assay for measurement of the activity of small molecule inhibitors on Zika virus induced Caspase-3 activity in human iPSC derived neural progenitor cells (hNPCs) (AID 1224857); note: nearly all actives have a fitted effect of over 65% in size
In short: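 Pretreat hNPCs with compound 1 h; infect ZIKV 2 FFU/cell; 6 h 37 C, 5% CO2; Caspase-Glo 3/7, 30 min RT; luminescence; normalize to no-virus and virus-only wells.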

[4] = qHTS assay for measurement of the activity of small molecule inhibitors on Zika virus induced Caspase-3 activity in human astrocytoma cells (AID 1224859)
In short: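 Human SNB-19 astrocytoma cells in RPMI 1640 with 10% FBS receive compound one hour ahead of Zika virus at 2 FFU/cell. After 6 h infection, caspase-3/7 activity is detected by Caspase-Glo luminescence.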

[5] = qHTS Screen of the MIPE 4.0 Collection Against Ewings Sarcoma (RDES) (AID 1259252); note: nearly all actives have a fitted effect of over 35% in size; note: potency is the fitted concentration of half-maximal effect
In short: (§1)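 Here, cells in 5% FBS RPMI were exposed for two days (48 h) to compound dilutions added four hours after plating. ATP-based CellTiter-Glo luminescence measured viability, normalized to vehicle and no-cell blanks.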

[6] = qHTS Screen of the MIPE 4.0 Collection Against Ewings Sarcoma (TC71) (AID 1259253); note: nearly all actives have a fitted effect of over 40% in size; note: potency is the fitted concentration of half-maximal effect
In short: as §1

[7] = qHTS Screen of the MIPE 4.0 Collection Against Ewings Sarcoma (EW8) (AID 1259255); note: nearly all actives have a fitted effect of over 35% in size; note: potency is the fitted concentration of half-maximal effect
In short: as §1

[8] = qHTS Screen of the MIPE 4.0 Collection Against Ewings Sarcoma (TC32) (AID 1259256); note: nearly all actives have a fitted effect of over 45% in size; note: potency is the fitted concentration of half-maximal effect
In short: as §1

[9] = qHTS assay to identify small molecule inhibitors of chordoma cells - UCH-1 (AID 1259355); note: nearly all actives have a fitted effect of over 55% in size
In short: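 Luminescent ATP read-out (CellTiter-Glo, 30min at room temperature) measured viability of UCH-1 cells exposed for 48hr to test drugs at 15 concentrations, co-dosed with a five-agent combination of auranofin, camptothecin, doxorubicin, rubitecan and topotecan.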

[10] = qHTS assay to identify small molecule inhibitors of chordoma cells - UCH-2 (AID 1259356)
[11] = P-glycoprotein substrates identified in KB-3-1 adenocarcinoma cell line, qHTS therapeutic library screen (AID 1346986); note: nearly all actives have a fitted effect of over 60% in size
In short: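 KB-3-1 parental cells and P-gp-overexpressing KB-8-5-11 (colchicine omitted during assay) plated at 500 cells/well, dosed in dose-response, incubated 72 h at 37 degree C. CellTiter-Glo luminescence read; KB-8-5-11 also tested with tariquidar.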

[12] = P-glycoprotein substrates identified in KB-8-5-11 adenocarcinoma cell line, qHTS therapeutic library screen (AID 1346987); note: nearly all actives have a fitted effect of over 65% in size; note: potency is the fitted concentration of half-maximal effect
In short: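 P-gp-mediated resistance screen: KB-8-5-11 cells treated 72 h with compounds in dose-response. CellTiter-Glo viability.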

[13] = Natriuretic polypeptide receptor (hNpr1) antagonism - Pilot counterscreen GloSensor control cell line (AID 1347045; calls by dose curve)
In short: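 This counterscreen uses HEK293 cells expressing the GIP/pGS-40F cGMP biosensor. Compound-treated cells are challenged with 50 uM sodium nitroprusside, and the luciferase signal is compared before and after stimulation.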

[14] = Identifying Small Molecule Inhibitors of Pancreatic Cancer Stem Cells (SN12C, Adherent) (AID 1259358);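 note: cell survival measured after 48 h of compound exposure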
In short: (§2)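 Luminescent ATP readout (CellTiter-Glo) quantifies surviving cells after a 48 h drug incubation. Normalization uses DMSO wells as no inhibition and media-only wells as full inhibition; bortezomib served as positive control.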

[15] = Identifying Small Molecule Inhibitors of Pancreatic Cancer Stem Cells (SN12C, Spheroid) (AID 1259360); details: Potency: SN12C spheroid viability
In short: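 After a 4 h attachment period, compounds were pinned into wells and cultures held 48 h under standard incubator conditions. Viability was then measured as CellTiter-Glo luminescence following 10 min at room temperature.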

[16] = Identifying Small Molecule Inhibitors of Pancreatic Cancer Stem Cells (A278, Adherent) (AID 1259361); note: nearly all actives have a fitted effect of over 35% in size
In short: as §2

[17] = Identifying Small Molecule Inhibitors of Pancreatic Cancer Stem Cells (Panc1, Spheroid) (AID 1259359);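 note: potency is the fitted concentration of half-maximal effect; compound exposure lasted 48 h before reading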
In short: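 Cytotoxicity read by CellTiter-Glo luminescence after 48 h compound exposure at 37C; percent activity scaled between DMSO-treated cells and cell-free wells. Spheroid formats used cells pre-formed 14 days in stem cell media on hydrogel.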

[18] = Identifying Small Molecule Inhibitors of Pancreatic Cancer Stem Cells (Panc1, Adherent) (AID 1259362); details: Potency: viability;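 note: compound exposure lasted 48 h before the viability read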
In short: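 Pre-formed 14-day tumor spheroids or adherent cells dosed and incubated 48 h, 37C, 5% CO2. Viability assessed by CellTiter-Glo.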

CNC[C@H](O)c1cccc(O)c1
inactive: Potency [3] | Potency [4] | Potency [5] | Potency [6] | Potency [7] | Potency [8] | Potency [9] | outcome [10] | Potency [11] | Potency [12] | outcome [13]
196%: cell viability, % of control (lower = more cytotoxic) [1]
133%: viability (% of control) [2]

Nc1nc2c(ncn2COCCO)c(=O)[nH]1
34.4%: viability (% of control) [2]
126%: cell viability, % of control (lower = more cytotoxic) [1]
inactive: Potency [3] | Potency [4] | Potency [5] | Potency [7] | Potency [8] | Potency [9] | outcome [10] | outcome [13]

N[C@@H]1CONC1=O
150%: cell viability, % of control (lower = more cytotoxic) [1]
97.9%: viability (% of control) [2]
inactive: Potency [3] | Potency [4] | Potency [5] | Potency [7] | Potency [8] | Potency [9] | outcome [10] | outcome [13]

O=C1CCc2cc(OCCCCc3nnnn3C3CCCCC3)ccc2N1
137%: cell viability, % of control (lower = more cytotoxic) [1]
84.4%: viability (% of control) [2]
inactive: Potency [3] | Potency [4] | Potency [5] | Potency [6] | Potency [7] | Potency [8] | Potency [9] | outcome [10] | Potency [12] | outcome [13]

CC(C)C[C@H](NC(=O)[C@@H](O)[C@H](N)Cc1ccccc1)C(=O)O
103%: cell viability, % of control (lower = more cytotoxic) [1]
active: Potency [5] 23.5 µM | Potency [6] 26.4 µM | Potency [8] 23.5 µM | Potency [12] 23.5 µM
38.3%: viability (% of control) [2]
inactive: Potency [3] | Potency [4] | Potency [14] | Potency [15] | IC50 (viability decrease) [16] | outcome [13]

NC(N)=NC(=O)c1nc(Cl)c(N)nc1N
23.5%: viability (% of control) [2]
12.8%: cell viability, % of control (lower = more cytotoxic) [1]
active: Potency [12] 25.9 µM
inactive: Potency [3] | Potency [4] | Potency [5] | Potency [6] | Potency [7] | Potency [8] | Potency [9] | outcome [10] | Potency [11] | outcome [13]

CCOC(=O)C1=C[C@]2(CC)CCCN3CCc4c(n1c1ccccc41)[C@@H]32
2.19%: viability (% of control) [2]
inactive: Potency [3] | Potency [4] | Potency [9] | outcome [10] | outcome [13]
active: Potency [5] 23.5 µM | Potency [6] 20.9 µM | Potency [7] 18.7 µM | Potency [8] 18.7 µM | Potency [12] 26.4 µM
13.3%: cell viability, % of control (lower = more cytotoxic) [1]

CC(=O)Oc1ccccc1C(=O)O
active: Potency [5] 8.33 µM | Potency [6] 18.7 µM | Potency [7] 20.9 µM | Potency [8] 11.8 µM
135%: viability (% of control) [2]
inactive: Potency [3] | Potency [4] | Potency [9] | outcome [10] | Potency [12] | outcome [13]
125%: cell viability, % of control (lower = more cytotoxic) [1]

NCCc1ccc(O)c(O)c1
active: Potency [6] 16.6 µM | Potency [7] 16.6 µM | Potency [8] 1.66 µM
inactive: Potency [3] | Potency [4] | Potency [5] | Potency [9] | outcome [10] | Potency [12] | outcome [13]
14.2%: cell viability, % of control (lower = more cytotoxic) [1]
25%: viability (% of control) [2]

CC(C)(Sc1ccc(CCN(CCCCC2CCCCC2)C(=O)NC2CCCCC2)cc1)C(=O)O
75.1%: cell viability, % of control (lower = more cytotoxic) [1]
active: Potency [5] 14.8 µM | Potency [7] 4.69 µM | Potency [8] 18.7 µM
inactive: Potency [3] | Potency [4] | Potency [6] | Potency [14] | Potency [15] | IC50 (viability decrease) [16] | Potency [11] | Potency [12]
7.76%: viability (% of control) [2]

O=C1CCC(N2C(=O)c3ccccc3C2=O)C(=O)N1 (stereo unspecified)
95.9%: viability (% of control) [2]
active: Potency [8] 0.0037 µM
inactive: Potency [3] | Potency [4] | Potency [5] | Potency [7] | Potency [9] | outcome [10] | Potency [12] | outcome [13]
167%: cell viability, % of control (lower = more cytotoxic) [1]

Clc1cccc(Cl)c1NC1=NCCN1
inactive: Potency [3] | Potency [4] | Potency [5] | Potency [6] | Potency [7] | Potency [8] | Potency [9] | outcome [10] | Potency [11] | Potency [12] | outcome [13]
144%: cell viability, % of control (lower = more cytotoxic) [1]
113%: viability (% of control) [2]

CC(C[N+](C)(C)C)OC(N)=O (stereo unspecified)
120%: cell viability, % of control (lower = more cytotoxic) [1] | viability (% of control) [2]
inactive: Potency [3] | Potency [4] | Potency [5] | Potency [7] | Potency [8] | Potency [9] | outcome [10] | Potency [12] | outcome [13]

CCCCNc1cc(C(=O)O)cc(S(N)(=O)=O)c1Oc1ccccc1
596%: cell viability, % of control (lower = more cytotoxic) [1]
inactive: Potency [3] | Potency [4] | Potency [5] | Potency [6] | Potency [7] | Potency [8] | Potency [9] | outcome [10] | Potency [12] | outcome [13]
113%: viability (% of control) [2]

Cc1[nH]c(=O)c(C#N)cc1-c1ccncc1
inactive: Potency [3] | Potency [4] | Potency [5] | Potency [6] | Potency [7] | Potency [8] | Potency [9] | outcome [10] | Potency [12]
244%: cell viability, % of control (lower = more cytotoxic) [1]
23%: viability (% of control) [2]

O=c1[nH]cnc2[nH]ncc12
101%: viability (% of control) [2]
124%: cell viability, % of control (lower = more cytotoxic) [1]
inactive: Potency [3] | Potency [4] | Potency [5] | Potency [6] | Potency [7] | Potency [8] | Potency [9] | outcome [10] | Potency [12] | outcome [13]

Nc1cccc(S(=O)(=O)N2CCCN(S(=O)(=O)c3ccc4c(c3)OCCO4)CC2)c1
inactive: Potency [3] | Potency [4] | Potency [5] | Potency [8] | Potency [14] | Potency [15] | IC50 (viability decrease) [16] | Potency [18]
active: Potency [6] 16.6 µM | Potency [17] 5.26 µM
104%: viability (% of control) [2]
162%: cell viability, % of control (lower = more cytotoxic) [1]
